CRFR2-BP antag – blocks CRF-induced signaling of the CRF-BP/CRF-R2 complex; HEK293 CRF-R2/CRF-BP, CRF-induced calcium fluorescence; inhibition, % at 11.8 µM; 350,000 tested, 0.59% active; AID 588475;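 active = inhibition of the ligand-induced calcium signal above about 50% at the single tested concentration, limit read from the data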
CRFR2-BP ag – agonists of human CRF-binding protein/CRF-R2 receptor complex; AID 588473; activation, % at 13.2 µM; HEK293 CRF-R2/CRF-BP, calcium dye fluorescence (FLIPR); percent of saturating CRF peptide response; 350,000 tested, 0.46% active;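 active = activation of at least 50%, plus an integration ratio under a set limit after plate pattern correction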;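 note: plate controls were neutral control wells without compound for no effect and CRF at EC100 for full effect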
FAS-TE inh – blocks the thioesterase domain of human fatty acid synthase. inhibition, % at 15 µM. AID 602261. recombinant FAS-TE, OMFH fluorogenic substrate, fluorescence endpoint. 360,000 tested, 0.67% active;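 active = compounds whose normalised, plate-corrected inhibition of enzyme fluorescence in the single-dose primary screen is 50% or more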;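 note: 0% = DMSO with enzyme and 100% = substrate without enzyme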
aDG glyco act – alpha-DG glycosylation activation; activation, % at 10 µM; AID 624168; Pro5-aDG cells, alpha-DG glycosylation AlphaScreen (IIH6); 0% Pro5, 100% B10-LARGE cell signal; 360,000 tested, 0.22% active;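 active = activation of at least 8% versus controls, or a plate z-score of at least 8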;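 note: Pro5 are CHO cells carrying HIG-tagged alpha-DG that lacks glycosylation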
PfGluPho inh – PfG6PD (Plasmodium falciparum) enzyme inhibition. PfGluPho enzyme, NADPH resazurin-diaphorase fluorescence. inhibition, % at 20 µM. 350,000 tested, 0.78% active;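 active = inhibition reaching at least a set limit at 20 µM in the primary screen, cut at about 59% in these data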;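 note: 0% = DMSO wells with substrate and 100% = DMSO wells lacking glucose-6-phosphate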
Cardio protect – myocardial damage modulation in H9c2 cells; AID 588492; 360,000 tested, 0.63% active; protection from H2O2 cell death, % at 20 µM; H9c2 cardiomyocytes, H2O2 injury protection, ATPLite, 2 h;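 active = compounds giving at least 50% protection of heart cells from peroxide-induced death in the single-dose screen, raw or plate-pattern-corrected value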;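 note: 0% = DMSO wells with peroxide and 100% = DMSO wells without peroxide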
The depositor's hits bear a star; / = not tested or not shown. The list is not random: actives were taken first. Their share in the collection is about 3.2%.

SMILES	CRFR2-BP antag	CRFR2-BP ag	FAS-TE inh	aDG glyco act	PfGluPho inh	Cardio protect
Cc1cc(C)nc(SCCC(=O)Nc2ccccc2C)n1	74.6*	0.0	-3.5	-0.1	-1.0	-3.9
CC(=O)OC[C@H]1O[C@@H](Oc2cc(O)cc3oc(-c4ccc(O)cc4)cc(=O)c23)[C@H](O[C@@H]2O[C@@H](C)[C@H](O)[C@@H](O)[C@H]2O)[C@@H](O)[C@@H]1O	-1.9	0.1	-5.7	-0.1	0.0	-5.5
COc1cc(C=C2C(=O)c3ccccc3C2=O)cc(OC)c1OC	88.4*	1.2	1.2	0.7	19.0	-2.0
CC(C)c1ccc(-n2cccc2/C=C2/C(=N)N3C=CSC3=NC2=O)cc1	8.4	-0.3	16.1	-0.2	-1.7	26.8
COc1ccc(CNCCS(=O)(=O)NCc2ccc(OC)cc2)cc1	6.5	-3.7	-5.3	-0.1	11.6	-2.4
Cc1cccc2cc(/C=N/NC(=O)c3ccccc3O)c(Cl)nc12	9.0	55.1*	8.0	0.0	-25.8	-18.9
O=C1[C@H]2[C@@H](c3ccc(C(F)(F)F)cc3)N[C@]3(CCCN(Cc4ccccc4)C3=O)[C@H]2C(=O)N1Cc1ccccc1	2.6	0.4	30.1	0.2	19.2	-9.6
Cc1ccc(N2CCN(C(=O)CN3C(=O)c4ccccc4C3=O)CC2)cc1	55.7*	0.1	-8.1	-0.3	-3.8	-3.7
CCOC(=O)/C=C(\C)Sc1cc(O)c2ccccc2c1O	10.5	-2.1	1.3	0.6	108.0*	-15.9
O=C(NCC1CCCO1)c1cc(Br)c(Br)s1 (stereo unspecified)	-2.1	-1.3	-8.2	0.7	-5.0	-0.9
COc1ccc(OC)c(NC(=O)c2cccnc2Sc2ccccc2)c1	28.8	-3.5	-4.4	-0.3	-14.1	2.0
Cn1c(SCC(=O)c2ccc3c(c2)OCCO3)nnc1C(F)(F)F	111.1*	-0.6	-8.2	0.1	-0.6	4.2
O=C(CSc1ccc(-c2ccncc2)nn1)N1CCN(c2ccccc2)CC1	63.3*	2.3	-4.1	1.2	-16.9	-4.4
Cc1ccccc1Cn1nc(C)c(NC(=O)c2cc(-c3cccs3)on2)c1C	56.7*	2.4	10.2	0.8	3.4	-6.6
CNC(=O)c1c(NC(=O)c2ccc(S(=O)(=O)N3CCCc4ccccc43)cc2)sc2c1CCN(C)C2	-128.2	158.6*	-62.2	2.5	14.0	1.1
COc1cccc(C(=O)N/N=c2\oc3c(OC)cccc3cc2C(=O)NCc2ccccc2)c1	-10.7	4.5	11.1	-0.3	2.5	75.7*
O=C(O)c1ccc(-c2ccc(/C=c3/sc4nc5ccccc5n4c3=O)o2)cc1Cl	-86.4	118.0*	-2.2	0.2	29.6	9.0
CCCn1c(=O)[nH]c(=O)c2c1nc(-c1cc([N+](=O)[O-])ccc1Cl)n2CCOC	0.6	0.0	1.6	0.1	7.0	1.2
OCCn1nc(-c2ccccc2)cc1-c1ccccc1	-6.8	-0.1	-0.9	-0.1	-0.7	-0.5
O=C(Nc1cccc([N+](=O)[O-])c1)c1ccncc1	7.4	1.4	-6.4	0.0	-8.3	0.6
Cc1ccc(S(=O)(=O)CCCS(=O)(=O)c2ccc(C)cc2)cc1	0.4	0.1	10.3	0.0	-10.0	-6.3
O=C(COC(=O)c1cccc2c1C(=O)c1ccccc1C2=O)NC1CCCCC1	-8.2	0.4	28.2	2.3	-17.7	58.3*
COc1ccc2c(c1)[C@H]1[C@H](CO2)[C@H](c2ccccc2)[C@]2(C)C(=O)Nc3ccc(C)cc3C(=O)N12	5.0	0.0	44.1	-0.1	-18.3	-1.9
COc1ccc(CNc2ncc(-c3ccc(Br)cc3)n2C)cc1OC	0.1	0.6	-5.5	0.5	-5.7	15.0
CC1(C)CC(C(=O)NCCC(c2ccccc2)c2ccco2)CCO1 (stereo unspecified)	20.9	-0.2	-11.1	0.3	-6.9	-0.3
COc1ccc2[nH]c(=O)c(CN(Cc3cccnc3)C(=O)Nc3ccccc3)cc2c1	-15.0	-3.9	-0.1	-0.4	-1.3	30.1

Bioassay records (PubChem BioAssay)
